Test results: PubChem BioAssay (EPA / NIEHS)
Results filed as inconclusive are left out. Activity calls are given as the source filed them. The calls were made as follows: active = hit-call score of the fitted dose curve at least 0.9, where 1 is the maximum; inconclusive = response in the unintended direction; inactive = score below 0.9.

What was measured:
[1] = target: rat Gamma-Aminobutyric Acid Type B Receptor (GABBR), Gabbr1 (gene 81657) (UniProt Q9Z0U4); assay: NVS_GPCR_rGABBR: NovaScreen (NVS) G Protein-Coupled Receptor Assay for rat Gamma-Aminobutyric Acid Type B Receptor (GABBR) (AID 2283301)
Procedure, shortened: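 Radioligand displacement on rat cortical membranes, 1 h, filter-based scintillation counting. Primary screen at 25 uM in duplicate; compounds passing threshold re-tested in concentration-response up to 50 uM; loss of binding fitted against DMSO.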

[2] = target: rat Adrenergic, Alpha 1, Non-selective Receptor (Adra1), Adra1a (gene 29412) (UniProt P43140); assay: NVS_GPCR_rAdra1_NonSelective: NovaScreen (NVS) G Protein-Coupled Receptor Assay for rat Adrenergic, Alpha 1, Non-selective Receptor (Adra1) (AID 2283289)
Procedure, shortened: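 Rat forebrain membranes; radioligand displacement read by filter-based scintillation counting 1 h after dosing. Primary screen in duplicate at 25 uM; hits (e.g. ≥30% inhibition) rerun as concentration–response to 50 uM max. Fitted versus DMSO.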

[3] = target: guinea pig Serotonin, 5-Hydroxytryptamine Receptor 4 (5HT4), HTR4 (gene 100135548) (UniProt O70528); assay: NVS_GPCR_g5HT4: NovaScreen (NVS) G Protein-Coupled Receptor Assay for guinea pig Serotonin, 5-Hydroxytryptamine Receptor 4 (5HT4) (AID 2283294)
Procedure, shortened: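 Guinea pig striatal membranes; radioligand competitive displacement, filtration and scintillation counting after 1 h. Primary screen in duplicate at 25 uM; actives then tested in concentration series; loss of binding signal fitted relative to DMSO.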

[4] = target: rat Adrenergic, Alpha 1A Receptor (Adra1A), Adra1a (gene 29412) (UniProt P43140); assay: NVS_GPCR_rAdra1A: NovaScreen (NVS) G Protein-Coupled Receptor Assay for rat Adrenergic, Alpha 1A Receptor (Adra1A) (AID 2283296)
Procedure, shortened: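 Rat cortical membranes pretreated with chlorethyl clonidine; competitive radioligand displacement, 1 h. Filter-based scintillation counting. Primary screen in duplicate at 25 uM, actives followed in concentration series.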

[5] = test system: rat Adrenergic, Alpha 1B Receptor (Adra1B), gene 24173; assay: NVS_GPCR_rAdra1B: NovaScreen (NVS) G Protein-Coupled Receptor Assay for rat Adrenergic, Alpha 1B Receptor (Adra1B) (AID 2283297)
Procedure, shortened: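 Rat liver membranes, radioligand displacement with filter-based scintillation detection, 1 h incubation. Primary screen in duplicate at 25 uM; actives retested in concentration series; activity relative to DMSO.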

[6] = target: rat Adrenergic Receptor, Beta (Adrb), Non-selective Binding, Adrb1 (gene 24925) (UniProt P18090); assay: NVS_GPCR_rAdrb_NonSelective: NovaScreen (NVS) G Protein-Coupled Receptor Assay for rat Adrenergic Receptor, Beta (Adrb), Non-selective Binding (AID 2283298)
Procedure, shortened: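 Non-selective beta-adrenergic radioligand binding in rat cortical membranes, 1 h incubation, filter-based scintillation read-out. Primary screen 25 uM in duplicate; hits retested in concentration-response up to 50 uM, DMSO baseline.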

[7] = target: rat Adrenergic Receptor, Alpha 2 (Adra2), Non-selective Binding, Adra2a (gene 25083) (UniProt P22909); assay: NVS_GPCR_rAdra2_NonSelective: NovaScreen (NVS) G Protein-Coupled Receptor Assay for rat Adrenergic Receptor, Alpha 2 (Adra2), Non-selective Binding (AID 2283299)
Procedure, shortened: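 Rat cortical membranes, radioligand competitive displacement read by filter-based scintillation counting 1.25 hours after dosing. Primary screen in duplicate at 25 uM; actives followed up in concentration series.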

Adra2b (gene 24174) = Adra2b (gene 24174) (UniProt P19328); assay: NVS_GPCR_rmAdra2B: NovaScreen (NVS) G Protein-Coupled Receptor Assay for hybird cells Adrenergic, Alpha 2B Receptor (Adra2B) (AID 2283306)
Procedure, shortened: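 Radioligand filter-binding assay on membrane proteins from neuroglioma/blastoma hybrid cells (rodent), 1 h after dosing; scintillation counting, loss of signal vs DMSO. Primary screen in duplicate at 25 uM, actives then run in concentration series.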

[8] = test system: rabbit Platelet Activating Factor Receptor (PAF), gene 100354046; assay: NVS_GPCR_rabPAF: NovaScreen (NVS) G Protein-Coupled Receptor Assay for rabbit Platelet Activating Factor Receptor (PAF) (AID 2283287)
Procedure, shortened: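 Rabbit platelet membrane preparation; radioligand displacement read by filter-based scintillation counting 1 h after dosing, loss of signal versus DMSO. Primary screen in duplicate at 25 uM, actives followed up in concentration series.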

[9] = target: guinea pig Bradykinin Receptor B2 (BK2), BDKRB2 (gene 100135486) (UniProt O70526); assay: NVS_GPCR_gBK2: NovaScreen (NVS) G Protein-Coupled Receptor Assay for guinea pig Bradykinin Receptor B2 (BK2) (AID 2283292)
Procedure, shortened: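 Radioligand displacement on guinea pig ileum membranes for 1 h, read by filter-based scintillation counting; loss of signal relative to DMSO. Compounds were screened in duplicate at 25 uM, and those passing the threshold were retested in concentration-response up to 50 uM.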

[10] = target: human Opioid Receptor Mu (Opiate Mu), OPRM1 (gene 4988) (UniProt P35372); assay: NVS_GPCR_hOpiate_mu: NovaScreen (NVS) G Protein-Coupled Receptor Assay for human Opioid Receptor Mu (Opiate Mu) (AID 2283290);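 also: hits lower bound tracer signal versus DMSO meaning displacement of the ligand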
Procedure, shortened: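 Cell-free radioligand binding to membranes from CHO cells expressing the receptor; bound tracer measured by filter-based scintillation counting 2.5 hours after dosing. Loss of signal versus DMSO baseline reflects displacement; primary screen at 25 uM in duplicate, actives followed up in concentration series.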

[11] = target: rat Corticotropin Releasing Factor Receptor (CRF), Crhr1 (gene 58959) (UniProt P35353); assay: NVS_GPCR_rCRF: NovaScreen (NVS) G Protein-Coupled Receptor Assay for rat Corticotropin Releasing Factor Receptor (CRF) (AID 2283300)
Procedure, shortened: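 Rat cortical membranes used as receptor source in a radioligand competitive displacement binding assay; scintillation read 2 h after dosing. Primary screen run in duplicate at 25 uM; loss of signal versus DMSO baseline indicates binding.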

[12] = target: rat Glutamate Metabotropic Receptor 5 (MGluR5), Grm5 (gene 24418) (UniProt P31424); assay: NVS_GPCR_rmMGluR5: NovaScreen (NVS) G Protein-Coupled Receptor Assay for rat Glutamate Metabotropic Receptor 5 (MGluR5) (AID 2283307)
Procedure, shortened: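 Rat whole-brain membrane preparation; filter-based radioligand binding read by scintillation counting, 1.5 h after dosing. Single-point screen at 25 uM in duplicate; hits over threshold (e.g. 30% inhibition) retested in concentration-response up to 50 uM; loss of signal vs DMSO.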

[13] = target: rat Histamine Receptor (H3), Hrh3 (gene 85268) (UniProt Q9QYN8); assay: NVS_GPCR_rH3: NovaScreen (NVS) G Protein-Coupled Receptor Assay for rat Histamine Receptor (H3) (AID 2283303)
Procedure, shortened: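 Rat forebrain membranes incubated 1 h with compound; radioligand displacement measured by filter-based scintillation counting. Single-concentration duplicates at 25 µM, then concentration-response up to 50 µM, relative to DMSO.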

[14] = target: Metabotropic glutamate receptor 1 (Rattus norvegicus) (UniProt P23385); assay: NVS_GPCR_rmMGluR1: NovaScreen (NVS) G Protein-Coupled Receptor Assay for rat Glutamate Metabotropic Receptor 1 (MGluR1) (AID 2283305)
Procedure, shortened: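 Rat cerebellum membrane preparation, radioligand displacement binding read by filter-based scintillation counting 1 hour after dosing. Initial duplicate single-point screen at 25 uM, then concentration-response up to 50 uM; loss of signal versus DMSO baseline scored.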

[15] = target: mouse Cholecystokinin, CCK1 Receptor (CCKA), Cckar (gene 12425) (UniProt O08786); assay: NVS_GPCR_mCCKAPeripheral: NovaScreen (NVS) G Protein-Coupled Receptor Assay for mouse Cholecystokinin, CCK1 Receptor (CCKA) (AID 2283285)
Procedure, shortened: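 Radioligand competitive displacement on mouse pancreatic membranes, 2 h incubation; filter-based scintillation counting, loss of signal versus DMSO. Single-concentration screen at 25 uM in duplicate, actives retested in concentration-response up to 50 uM.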

[16] = target: rat Serotonin, 5-Hydroxytryptamine Receptor 1 (5HT1), Non-Selective Binding, Htr1a (gene 24473) (UniProt P19327); assay: NVS_GPCR_r5HT1_NonSelective: NovaScreen (NVS) G Protein-Coupled Receptor Assay for rat Serotonin, 5-Hydroxytryptamine Receptor 1 (5HT1), Non-Selective Binding (AID 2283286)
Procedure, shortened: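 Rat cortical membranes, radioligand displacement, 1 h incubation, read by filter scintillation. Primary screen in duplicate at 25 uM. Hits (e.g. ≥30% inhibition) went to concentration-response up to 50 uM, fitted as loss of binding versus DMSO.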

Sequence of human Opioid Receptor Mu (Opiate Mu), OPRM1 (gene 4988) (P35372 whole entry, looked up): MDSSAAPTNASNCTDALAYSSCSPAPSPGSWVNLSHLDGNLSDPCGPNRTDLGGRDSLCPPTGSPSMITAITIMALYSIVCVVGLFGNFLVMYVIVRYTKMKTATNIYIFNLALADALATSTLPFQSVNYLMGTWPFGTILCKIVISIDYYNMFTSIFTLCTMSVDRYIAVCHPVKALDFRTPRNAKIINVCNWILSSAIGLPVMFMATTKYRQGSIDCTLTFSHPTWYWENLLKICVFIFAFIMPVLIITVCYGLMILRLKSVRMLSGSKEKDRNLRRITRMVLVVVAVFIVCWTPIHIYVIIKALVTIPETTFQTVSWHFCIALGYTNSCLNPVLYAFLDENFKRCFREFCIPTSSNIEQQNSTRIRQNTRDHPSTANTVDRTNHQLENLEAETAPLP
Sequence of mouse Cholecystokinin, CCK1 Receptor (CCKA), Cckar (gene 12425) (O08786 whole entry, looked up): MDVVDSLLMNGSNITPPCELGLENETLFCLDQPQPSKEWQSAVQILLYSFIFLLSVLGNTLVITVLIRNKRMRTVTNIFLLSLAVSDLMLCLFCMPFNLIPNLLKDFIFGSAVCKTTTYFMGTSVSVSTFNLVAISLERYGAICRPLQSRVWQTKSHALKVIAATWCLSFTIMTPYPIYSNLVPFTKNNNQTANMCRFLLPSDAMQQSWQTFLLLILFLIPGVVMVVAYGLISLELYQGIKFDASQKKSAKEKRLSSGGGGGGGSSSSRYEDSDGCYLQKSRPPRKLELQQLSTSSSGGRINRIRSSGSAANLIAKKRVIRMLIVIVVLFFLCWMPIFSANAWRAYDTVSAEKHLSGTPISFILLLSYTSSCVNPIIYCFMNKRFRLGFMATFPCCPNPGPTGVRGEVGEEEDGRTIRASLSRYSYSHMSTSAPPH
Sequence of rat Adrenergic, Alpha 1, Non-selective Receptor (Adra1), Adra1a (gene 29412) (P43140 whole entry, looked up): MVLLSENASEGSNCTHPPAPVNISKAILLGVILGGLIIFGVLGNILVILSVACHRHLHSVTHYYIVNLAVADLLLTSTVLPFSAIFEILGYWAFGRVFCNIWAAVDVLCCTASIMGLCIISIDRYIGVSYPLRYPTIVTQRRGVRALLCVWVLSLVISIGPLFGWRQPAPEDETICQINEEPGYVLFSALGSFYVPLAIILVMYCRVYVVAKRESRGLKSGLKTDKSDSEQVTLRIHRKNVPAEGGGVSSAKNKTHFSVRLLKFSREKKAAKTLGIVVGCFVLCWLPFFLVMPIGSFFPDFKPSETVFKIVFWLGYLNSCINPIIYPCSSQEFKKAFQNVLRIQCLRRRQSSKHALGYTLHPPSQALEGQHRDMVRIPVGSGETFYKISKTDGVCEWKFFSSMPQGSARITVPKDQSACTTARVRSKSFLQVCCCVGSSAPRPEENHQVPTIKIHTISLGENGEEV
Sequence of rat Adrenergic, Alpha 1A Receptor (Adra1A), Adra1a (gene 29412) (P43140 whole entry, looked up): as above
Sequence of Adra2b (gene 24174) (P19328 whole entry, looked up): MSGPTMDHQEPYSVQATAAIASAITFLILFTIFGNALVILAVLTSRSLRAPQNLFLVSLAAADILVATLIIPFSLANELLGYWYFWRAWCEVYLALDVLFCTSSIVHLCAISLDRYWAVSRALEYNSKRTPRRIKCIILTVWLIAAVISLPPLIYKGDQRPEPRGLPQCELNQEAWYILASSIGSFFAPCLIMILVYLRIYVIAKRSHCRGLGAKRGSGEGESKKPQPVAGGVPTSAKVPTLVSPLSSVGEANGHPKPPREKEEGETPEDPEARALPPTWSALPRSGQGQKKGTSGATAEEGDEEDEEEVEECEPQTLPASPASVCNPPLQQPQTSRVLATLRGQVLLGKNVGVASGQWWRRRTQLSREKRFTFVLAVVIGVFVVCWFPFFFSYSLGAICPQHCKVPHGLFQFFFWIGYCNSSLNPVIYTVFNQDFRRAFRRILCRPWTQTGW
Sequence of rat Corticotropin Releasing Factor Receptor (CRF), Crhr1 (gene 58959) (P35353 whole entry, looked up): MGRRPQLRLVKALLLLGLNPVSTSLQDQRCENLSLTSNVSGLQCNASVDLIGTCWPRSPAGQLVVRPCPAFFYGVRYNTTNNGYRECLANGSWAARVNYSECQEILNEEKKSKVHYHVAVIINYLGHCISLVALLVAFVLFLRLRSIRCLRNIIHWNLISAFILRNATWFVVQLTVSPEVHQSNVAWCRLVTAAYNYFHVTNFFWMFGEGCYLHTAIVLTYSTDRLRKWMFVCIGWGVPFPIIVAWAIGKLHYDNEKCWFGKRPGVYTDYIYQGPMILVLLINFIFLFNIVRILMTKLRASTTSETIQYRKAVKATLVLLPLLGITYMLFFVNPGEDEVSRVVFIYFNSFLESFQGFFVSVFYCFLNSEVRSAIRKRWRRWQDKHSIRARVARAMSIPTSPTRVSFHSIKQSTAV
Sequence of rat Histamine Receptor (H3), Hrh3 (gene 85268) (Q9QYN8 whole entry, looked up): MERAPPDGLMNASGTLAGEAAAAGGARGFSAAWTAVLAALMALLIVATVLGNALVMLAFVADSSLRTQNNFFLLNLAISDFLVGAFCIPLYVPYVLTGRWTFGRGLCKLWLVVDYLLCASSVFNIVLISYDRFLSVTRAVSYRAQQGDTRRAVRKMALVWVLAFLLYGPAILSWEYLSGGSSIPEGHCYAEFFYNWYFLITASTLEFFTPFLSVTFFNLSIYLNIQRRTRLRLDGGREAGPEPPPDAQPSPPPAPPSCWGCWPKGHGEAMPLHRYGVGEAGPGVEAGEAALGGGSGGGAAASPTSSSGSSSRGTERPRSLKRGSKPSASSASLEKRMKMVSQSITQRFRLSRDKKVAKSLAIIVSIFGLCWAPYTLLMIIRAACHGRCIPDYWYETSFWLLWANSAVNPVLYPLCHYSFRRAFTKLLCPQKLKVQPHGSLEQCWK
Sequence of rat Serotonin, 5-Hydroxytryptamine Receptor 1 (5HT1), Non-Selective Binding, Htr1a (gene 24473) (P19327 whole entry, looked up): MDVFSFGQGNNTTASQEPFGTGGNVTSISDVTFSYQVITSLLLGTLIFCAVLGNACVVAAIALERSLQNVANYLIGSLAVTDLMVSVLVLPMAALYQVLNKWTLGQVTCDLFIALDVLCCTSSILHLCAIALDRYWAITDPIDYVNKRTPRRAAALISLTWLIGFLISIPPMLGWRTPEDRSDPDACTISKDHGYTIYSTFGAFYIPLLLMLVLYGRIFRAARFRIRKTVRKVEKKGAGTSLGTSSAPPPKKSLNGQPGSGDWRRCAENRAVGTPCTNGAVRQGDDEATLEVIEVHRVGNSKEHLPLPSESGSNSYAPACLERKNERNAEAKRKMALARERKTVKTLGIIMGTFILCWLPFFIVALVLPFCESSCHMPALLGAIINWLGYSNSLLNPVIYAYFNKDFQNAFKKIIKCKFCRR
Sequence of guinea pig Bradykinin Receptor B2 (BK2), BDKRB2 (gene 100135486) (O70526 whole entry, looked up): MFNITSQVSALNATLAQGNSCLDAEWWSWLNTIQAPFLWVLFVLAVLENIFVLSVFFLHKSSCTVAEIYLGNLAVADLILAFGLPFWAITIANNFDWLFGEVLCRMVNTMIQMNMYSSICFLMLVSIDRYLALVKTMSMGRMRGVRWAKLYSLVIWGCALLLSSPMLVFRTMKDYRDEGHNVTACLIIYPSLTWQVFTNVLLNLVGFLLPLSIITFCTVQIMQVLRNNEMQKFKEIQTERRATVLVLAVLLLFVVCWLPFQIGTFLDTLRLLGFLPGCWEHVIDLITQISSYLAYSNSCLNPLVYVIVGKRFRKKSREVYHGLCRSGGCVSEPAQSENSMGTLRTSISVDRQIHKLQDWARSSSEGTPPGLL
Sequence of rat Adrenergic Receptor, Alpha 2 (Adra2), Non-selective Binding, Adra2a (gene 25083) (P22909 whole entry, looked up): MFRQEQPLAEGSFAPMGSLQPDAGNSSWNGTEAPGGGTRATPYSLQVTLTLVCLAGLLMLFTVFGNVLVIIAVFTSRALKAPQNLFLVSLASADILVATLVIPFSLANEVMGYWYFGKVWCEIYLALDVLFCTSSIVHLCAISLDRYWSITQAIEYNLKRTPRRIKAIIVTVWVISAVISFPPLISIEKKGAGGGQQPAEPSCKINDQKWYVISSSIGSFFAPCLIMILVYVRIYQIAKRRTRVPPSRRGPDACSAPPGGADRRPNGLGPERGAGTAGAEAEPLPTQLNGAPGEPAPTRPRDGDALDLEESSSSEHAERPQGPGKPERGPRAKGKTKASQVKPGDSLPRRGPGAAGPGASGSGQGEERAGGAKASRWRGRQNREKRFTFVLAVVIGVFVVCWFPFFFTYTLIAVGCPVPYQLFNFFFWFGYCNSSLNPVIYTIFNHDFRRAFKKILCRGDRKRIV
Sequence of guinea pig Serotonin, 5-Hydroxytryptamine Receptor 4 (5HT4), HTR4 (gene 100135548) (O70528 whole entry, looked up): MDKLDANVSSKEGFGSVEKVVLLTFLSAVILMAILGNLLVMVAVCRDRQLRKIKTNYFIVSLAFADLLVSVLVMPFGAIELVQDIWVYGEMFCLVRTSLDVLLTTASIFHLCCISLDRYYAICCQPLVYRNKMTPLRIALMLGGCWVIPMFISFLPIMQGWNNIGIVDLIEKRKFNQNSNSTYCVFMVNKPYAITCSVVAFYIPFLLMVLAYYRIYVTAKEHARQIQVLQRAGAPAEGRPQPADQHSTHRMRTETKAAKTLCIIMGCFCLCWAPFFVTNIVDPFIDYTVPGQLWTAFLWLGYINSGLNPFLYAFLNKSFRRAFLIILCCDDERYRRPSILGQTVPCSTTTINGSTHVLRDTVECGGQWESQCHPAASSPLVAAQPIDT

`CS(=O)(=O)c1ccc(C(=O)C2C(=O)CCCC2=O)c([N+](=O)[O-])c1` was tested, and the outcome [1] was “inactive”.

In the case of `Cn1c(-c2ccccc2)cc(-c2ccccc2)[n+]1C`, the AC50 [2] was 5.28 µM (active), the AC50 [3] was 6.94 µM (active) and the AC50 [4] was 7.91 µM (active). For the same compound, the AC50 [5] was 16.5 µM (active), the AC50 [6] was 9.62 µM (active) and the AC50 [7] was 3.72 µM (active). For the same compound, the AC50 (Adra2b (gene 24174)) was 0.891 µM (active).

`COP(=O)(OC)O/C(C)=C/C(=O)N(C)C` was tested, and the outcome [4] was “inactive”.

With `CCCC(=NOCC)C1=C(O)CC(CC(C)SCC)CC1=O` (centres undefined) the outcome [8] was “inactive”.

With `COC(=O)NC(=S)Nc1ccccc1NC(=S)NC(=O)OC` the outcome [9] was “inactive”.

For `CCN(CC)C(=O)C(C)Oc1cccc2ccccc12` (centres undefined), the AC50 [10] was 14.8 µM (active) and the outcome [11] was “inactive”.

In the case of `CC1(C)CON(Cc2ccccc2Cl)C1=O`, the outcome [8] was “inactive”.

In the case of `Nc1c(Cl)c(Cl)nc(C(=O)O)c1Cl`, the outcome [8] was “inactive” and the outcome [12] was “inactive”.

With `O=C1C2CC=CCC2C(=O)N1SC(Cl)(Cl)Cl` (centres undefined) the AC50 [10] was 9.7 µM (active), the outcome [13] was “inactive” and the AC50 [14] was 25 µM (active).

In the case of `N#CN=C1SCCN1Cc1ccc(Cl)nc1`, the outcome [11] was “inactive” and the outcome (Adra2b (gene 24174)) was “inactive”.

With `CC1(C)C(C(=O)OC(C#N)c2cccc(Oc3ccccc3)c2)C1(C)C` (centres undefined) the outcome [15] was “inactive”.

For `CCCCC(O)(Cn1cncn1)c1ccc(Cl)cc1Cl` (centres undefined), the outcome [15] was “inactive” and the AC50 [10] was 4.96 µM (active).

For `COCC(=O)N(c1c(C)cccc1C)C(C)C(=O)OC` (centres undefined), the outcome [8] was “inactive”.

With `COc1cc(Cl)c(OC)cc1Cl` the outcome [16] was “inactive” and the outcome [5] was “inactive”.

In the case of `CCOC(=O)C(C)OC(=O)c1cc(Oc2ccc(C(F)(F)F)cc2Cl)ccc1[N+](=O)[O-]` (centres undefined), the outcome [15] was “inactive”.

With `CCOc1nc(F)cc2nc(S(=O)(=O)Nc3c(Cl)cccc3Cl)nn12` the outcome [2] was “inactive”.
